Test results: PubChem BioAssay (Tox21)
Records with an inconclusive call do not appear. The source made the active and inactive calls. Unless noted, calls follow the shape of the full dose curve.

Experiments:
[1] = Nuclear factor erythroid 2-related factor 2/antioxidant responsive element (Nrf2/ARE) small molecule agonists: qHTS cell viability counter screen in human keratinocytes (AID 1919968; active = well fitted curve in the direction sought with a large enough effect in the repeat runs; an effect the other way counts as inactive or inconclusive; also: nearly all actives have a fitted effect of over 55% in size; also: potency is read from the fitted curve at half-maximal effect)
Outline: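 Measured as CellTiter-Fluor fluorescence, this readout tracks cytotoxicity in the same wells as the ARE-luciferase screen. HaCaT reporter cells (1,500/well) received compounds after a 5 h pre-incubation and were exposed for 23 h.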

[2] = Nuclear factor erythroid 2-related factor 2/antioxidant responsive element (Nrf2/ARE) small molecule agonists: luciferase reporter gene qHTS assay in human keratinocytes (AID 1919969); also: nearly all actives have a fitted effect of over 35% in size; also: potency is read from the fitted curve at half-maximal effect
[3] = molecular target: Gonadotropin-releasing hormone receptor (Homo sapiens) (UniProt P30968); assay: Human gonadotropin-releasing hormone receptor (GnRHR) small molecule agonists, calcium flux assay in GnRHR-HEK293 cells (AID 1920063); also: nearly all actives have a fitted effect of over 35% in size
Chain of Gonadotropin-releasing hormone receptor (Homo sapiens) (P30968 whole entry, looked up): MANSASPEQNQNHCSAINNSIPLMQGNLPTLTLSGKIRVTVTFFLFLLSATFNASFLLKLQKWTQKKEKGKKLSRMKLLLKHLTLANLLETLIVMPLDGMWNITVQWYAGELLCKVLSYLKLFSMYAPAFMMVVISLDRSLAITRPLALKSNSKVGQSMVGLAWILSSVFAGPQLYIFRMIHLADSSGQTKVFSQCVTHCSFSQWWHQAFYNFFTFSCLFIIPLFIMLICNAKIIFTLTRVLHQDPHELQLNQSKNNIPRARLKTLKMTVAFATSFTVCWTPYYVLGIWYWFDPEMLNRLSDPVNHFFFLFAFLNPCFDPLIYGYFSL
Outline: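 Fluorescence kinetics (480 nm excitation, 540 nm emission; 3 min, 1 s steps) report calcium mobilisation in human GnRHR-HEK293 cells in agonist mode. Dye incubation: 1 h, 37 C.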

[4] = G protein-coupled receptor (GPCR) small molecule agonists, calcium flux assay: HEK293 wild type cell line counter screen (AID 1920065)
Outline: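 Readout: fluorescence at 480 nm excitation/540 nm emission, sampled at 1 s intervals for 3 min. Cells had been cultured 18 h, then dye-loaded 1 h at 37 C before compound or ATP addition.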

[5] = p53 small molecule agonists, cell-based qHTS assay with rat liver microsomes (AID 1963578)
Outline: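 Agonist mode in p53RE-bla reporter cells, with compounds co-incubated 16 h at 37 C alongside 0.5 mg/mL rat liver microsomes and 0.5 mg/mL NADPH (final), followed by a 2 h LiveBLAzer detection step.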

[6] = p53 small molecule agonists, cell-based qHTS assay with human liver microsomes: qHTS cell viability counter screen (AID 1963579); also: nearly all actives have a fitted effect of over 45% in size
Outline: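 Metabolically activated exposure: compounds, human liver microsomes and NADPH (0.5 mg/mL final apiece) were added to p53RE-bla cells seeded 5 h earlier, left 16 h at 37 C, and then assessed for viability by CellTiter-Glo luminescence.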

[7] = p53 small molecule agonists, cell-based qHTS assay with rat liver microsomes: qHTS cell viability counter screen (AID 1963580); also: nearly all actives have a fitted effect of over 45% in size
Outline: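 HCT-116 p53RE-bla, 4,000 cells/well, 5 h pre-incubation; cpd + rat liver microsomes 0.5 mg/mL + NADPH 0.5 mg/mL (final); 16 h, 37 C; CellTiter-Glo, 30 min RT; luminescence.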

[8] = molecular target: 5-hydroxytryptamine receptor 2A (Homo sapiens) (UniProt P28223); assay: 5-hydroxytryptamine receptor 2A (HTR2A) small molecule antagonists, cell-based qHTS assay (AID 1963586); also: nearly all actives have a fitted effect of over 45% in size
Chain of 5-hydroxytryptamine receptor 2A (Homo sapiens) (P28223 whole entry, looked up): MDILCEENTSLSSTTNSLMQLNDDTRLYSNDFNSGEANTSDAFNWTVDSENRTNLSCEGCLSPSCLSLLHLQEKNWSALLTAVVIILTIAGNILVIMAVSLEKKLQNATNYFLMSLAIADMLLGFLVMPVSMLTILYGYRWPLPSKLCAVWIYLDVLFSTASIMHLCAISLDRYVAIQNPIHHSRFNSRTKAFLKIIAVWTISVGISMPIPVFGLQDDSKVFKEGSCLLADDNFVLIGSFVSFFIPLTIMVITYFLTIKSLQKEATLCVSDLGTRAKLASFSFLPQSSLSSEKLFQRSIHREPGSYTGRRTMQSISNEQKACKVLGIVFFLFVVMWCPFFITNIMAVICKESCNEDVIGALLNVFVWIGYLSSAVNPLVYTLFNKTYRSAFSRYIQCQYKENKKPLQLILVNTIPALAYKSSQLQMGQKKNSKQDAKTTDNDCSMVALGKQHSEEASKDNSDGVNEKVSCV
Outline: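 Antagonist-mode intracellular calcium assay: DOI (4 nM) added after 5 min compound pre-incubation at room temperature to dye-loaded HTR2A-CHO cells. Fluorescence followed for 3 min, sampled every second.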

[9] = molecular target: 5-hydroxytryptamine receptor 2A (Homo sapiens) (UniProt P28223); assay: 5-hydroxytryptamine receptor 2A (HTR2A) small molecule agonists, cell-based qHTS assay (AID 1963587); also: nearly all actives have a fitted effect of over 30% in size
Outline: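 Kinetic calcium-flux fluorescence (2 min, 1 sec intervals) after compound addition in agonist mode. HTR2A-CHO cells were cultured 18 h, then dye-loaded 1 h at 37 C.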

[10] = molecular target: Muscarinic acetylcholine receptor M1 (Homo sapiens) (UniProt P11229); assay: Cholinergic receptor muscarinic 1 (CHRM1) small molecule antagonists, cell-based qHTS assay (AID 1963588); also: nearly all actives have a fitted effect of over 40% in size; also: potency is read from the fitted curve at half-maximal effect
Chain of Muscarinic acetylcholine receptor M1 (Homo sapiens) (P11229 whole entry, looked up): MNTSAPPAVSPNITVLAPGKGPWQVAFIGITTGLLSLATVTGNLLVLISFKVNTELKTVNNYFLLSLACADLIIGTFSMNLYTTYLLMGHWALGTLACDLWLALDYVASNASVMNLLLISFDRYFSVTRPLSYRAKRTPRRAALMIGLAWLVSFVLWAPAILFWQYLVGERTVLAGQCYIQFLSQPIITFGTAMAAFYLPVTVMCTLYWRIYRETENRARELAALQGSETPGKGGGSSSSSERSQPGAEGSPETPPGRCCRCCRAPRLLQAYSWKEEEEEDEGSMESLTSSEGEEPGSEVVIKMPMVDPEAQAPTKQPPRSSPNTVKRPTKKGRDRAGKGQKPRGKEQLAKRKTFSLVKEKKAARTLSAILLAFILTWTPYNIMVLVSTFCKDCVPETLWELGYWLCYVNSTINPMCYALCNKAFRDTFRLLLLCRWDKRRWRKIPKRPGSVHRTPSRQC
Outline: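 CHRM1-CHO calcium-flux assay, antagonist mode. Cells were seeded 18 h, dye-loaded 1 h at 37 C and given compound for 5 min at RT, then acetylcholine was added at 50nM. FDSS fluorescence was read 3 min; 15 concentrations, three runs.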

[11] = molecular target: Muscarinic acetylcholine receptor M1 (Homo sapiens) (UniProt P11229); assay: Cholinergic receptor muscarinic 1 (CHRM1) small molecule agonists, cell-based qHTS assay (AID 1963589); also: nearly all actives have a fitted effect of over 35% in size
Outline: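 Each compound was tested at 15 concentrations across three independent runs on dye-loaded CHO cells stably expressing human CHRM1, reading intracellular calcium fluorescence kinetically at 1 sec intervals.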

[12] = cAMP Responsive Elements (CRE) small molecule agonists, cell-based qHTS assay (AID 1963590)
Outline: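 Cell line: CRE-bla HEK 293T; medium DMEM/10% dialyzed FBS/0.1 mM NEAA/1 mM pyruvate/25 mM HEPES; 3 h compound exposure; beta-lactamase FRET readout after 2 h substrate loading at RT.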

[13] = molecular target: Beta-2 adrenergic receptor (Homo sapiens) (UniProt P07550); assay: Adrenergic beta2 receptor (ADRB2) small molecule antagonists, cell-based qHTS assay (AID 1963592); also: nearly all actives have a fitted effect of over 50% in size; also: potency is read from the fitted curve at half-maximal effect; as to activity change, negative = inhibition: series mostly up to about 92 µM
Chain of Beta-2 adrenergic receptor (Homo sapiens) (P07550 whole entry, looked up): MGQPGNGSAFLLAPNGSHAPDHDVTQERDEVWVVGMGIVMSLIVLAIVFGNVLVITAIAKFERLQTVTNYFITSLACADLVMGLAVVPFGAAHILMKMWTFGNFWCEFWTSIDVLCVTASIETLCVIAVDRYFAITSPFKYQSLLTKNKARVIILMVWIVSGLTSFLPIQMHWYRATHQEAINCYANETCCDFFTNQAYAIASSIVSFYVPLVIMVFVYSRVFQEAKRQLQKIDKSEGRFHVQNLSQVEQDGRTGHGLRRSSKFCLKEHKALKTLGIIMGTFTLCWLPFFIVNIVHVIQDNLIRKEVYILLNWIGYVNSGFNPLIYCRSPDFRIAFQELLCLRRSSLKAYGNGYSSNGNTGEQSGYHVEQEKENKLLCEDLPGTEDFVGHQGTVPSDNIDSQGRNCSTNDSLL
Outline: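 Cells (CHO, stable ADRB2 overexpression) incubated 18-20hr at 37C; compounds added from DMSO; agonist mix (1nM isoproterenol, 100uM IBMX, 25uM Ro-20-1724) added; 0.5hr RT; d2-cAMP and anti-cAMP-cryptate added; 1hr RT; 665/615 nm read.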

[14] = molecular target: D(2) dopamine receptor (Homo sapiens) (UniProt P14416); assay: Dopamine D2 receptor (DRD2) small molecule agonists, cell-based qHTS assay (AID 1963594); also: nearly all actives have a fitted effect of over 35% in size
Chain of D(2) dopamine receptor (Homo sapiens) (P14416 whole entry, looked up): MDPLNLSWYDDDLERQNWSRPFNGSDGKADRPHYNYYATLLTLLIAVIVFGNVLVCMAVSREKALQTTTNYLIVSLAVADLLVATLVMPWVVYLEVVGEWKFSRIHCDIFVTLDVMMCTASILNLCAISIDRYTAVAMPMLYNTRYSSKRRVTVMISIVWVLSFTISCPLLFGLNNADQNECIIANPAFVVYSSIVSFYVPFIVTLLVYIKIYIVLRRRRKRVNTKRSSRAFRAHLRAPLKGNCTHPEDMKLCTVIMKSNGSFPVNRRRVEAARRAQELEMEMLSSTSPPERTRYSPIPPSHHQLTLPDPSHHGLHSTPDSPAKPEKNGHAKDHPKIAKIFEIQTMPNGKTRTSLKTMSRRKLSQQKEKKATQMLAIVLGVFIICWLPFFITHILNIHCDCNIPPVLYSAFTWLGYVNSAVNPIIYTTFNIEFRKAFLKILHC
Outline: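 cAMP accumulation in DRD2-HEK293 cells measured by HTRF after 1 h detection; compounds added 10 min before NKH477 (200nM […]) forskolin-analogue stimulation, 30 min at room temperature, with Ro20-1724 present at 0.1 mM final.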

[15] = molecular target: D(2) dopamine receptor (Homo sapiens) (UniProt P14416); assay: Dopamine D2 receptor (DRD2) small molecule antagonists, cell-based qHTS assay (AID 1963595; active = well fitted inhibition curve with a large enough effect in the signal ratio in the repeat runs, with a control signal flat; the % refers to the signal ratio)
Outline: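 In this cell-based antagonist screen, compounds act for 10 min at room temperature before a 30 min challenge with 12 nM quinpirole and 200 nM NKH477. cAMP is quantified by HTRF competition in DRD2-HEK293 cells containing 0.1 mM Ro20-1724.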

[16] = molecular target: KiSS-1 receptor (Homo sapiens) (UniProt Q969F8); assay: Human kisspeptin (KISS1R) small molecule agonists, calcium flux assay in KISS1R-HEK293 cells (AID 1920064; active = well fitted curve in the direction sought with a large enough effect in the repeat runs; an effect the other way counts as inactive or inconclusive)
Chain of KiSS-1 receptor (Homo sapiens) (Q969F8 whole entry, looked up): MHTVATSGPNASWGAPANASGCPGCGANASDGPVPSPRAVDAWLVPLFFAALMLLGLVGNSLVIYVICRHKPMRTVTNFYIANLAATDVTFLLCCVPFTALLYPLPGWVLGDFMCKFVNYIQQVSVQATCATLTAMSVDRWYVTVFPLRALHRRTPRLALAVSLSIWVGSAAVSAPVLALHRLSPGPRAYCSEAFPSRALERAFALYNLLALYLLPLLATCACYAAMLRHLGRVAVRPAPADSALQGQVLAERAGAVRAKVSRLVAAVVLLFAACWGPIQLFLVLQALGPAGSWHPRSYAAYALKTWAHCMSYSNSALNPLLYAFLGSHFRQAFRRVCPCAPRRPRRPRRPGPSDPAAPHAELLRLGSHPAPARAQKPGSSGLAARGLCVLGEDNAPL
Outline: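 Measures KISS1R agonism through calcium-sensitive dye fluorescence in stably transfected HEK293 cells, read for 3 min after pin-tool compound delivery; 15-point titrations in triplicate.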

[17] = p53 small molecule agonists, cell-based qHTS assay with human liver microsomes (AID 1963577);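 also: p53 response element beta-lactamase reporter cells with liver microsomes plus NADPH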
Outline: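 In this qHTS, p53 response-element beta-lactamase cells receive test compound together with a microsome/NADPH activating system (0.5 mg/mL final each) and are incubated 16 h at 37 C before LiveBLAzer fluorescence detection.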

[18] = p53 small molecule agonists, cell-based qHTS assay: qHTS cell viability counter screen (AID 1963581); also: nearly all actives have a fitted effect of over 45% in size
Outline: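 In the same plates used for the p53 bla reporter, HCT-116 cells given compounds for 16 h at 37 C received CellTiter-Glo; luminescence was recorded 30 min later at room temperature.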

[19] = p53 small molecule agonists, cell-based qHTS assay (AID 1963582; active = well fitted activation curve with a large enough effect in the signal ratio in the repeat runs, not every such curve was filed as active; the % refers to the signal ratio)
Outline: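 Compounds are pin-transferred in DMSO onto p53RE-bla cells and incubated 16 h at 37 C. The B/G FRET beta-lactamase substrate is then applied for 2 h at RT and fluorescence recorded.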

[20] = cAMP Responsive Elements (CRE) small molecule antagonists, cell-based qHTS assay (AID 1963591; active = well fitted inhibition curve with a large enough effect in the signal ratio in the repeat runs, not every such curve was filed as active; the % refers to the signal ratio)
Outline: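 Inhibition of NKH477-driven (0.25 uM final) CRE-beta-lactamase signal in HEK293T cells, 3 h compound exposure at 37 °C, detected by FRET substrate fluorescence.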
% is scaled to controls: 0 for no effect and ±100 for the full control effect.

S=C1NC=NC2N=CNC12 (configuration not stated)
inactive: Potency [1] | Potency [2] | Potency [3] | outcome [4] | Potency [5] | Potency [6] | Potency [7] | Potency [8] | Potency [9] | Potency [10] | Potency [11] | Potency [12] | Potency [13] | Potency [14] | Potency [15]

O=C(CCCl)NCc1ccccc1
inactive: Potency [1] | Potency [2] | outcome [16] | outcome [4] | Potency [17] | Potency [5] | Potency [6] | Potency [7] | Potency [18] | Potency [19] | Potency [8] | Potency [9] | Potency [10] | Potency [11] | Potency [20] | Potency [13] | Potency [14] | Potency [15]

Clc1ccc(C(Cn2ccnc2)OCc2c(Cl)cccc2Cl)c(Cl)c1 (configuration not stated)
active: Potency [1] 23.7 µM | Potency [2] 11.9 µM | Potency [10] 11.6 µM
inactive: Potency [3] | Potency [17] | Potency [5] | Potency [6] | Potency [7] | Potency [11] | Potency [12] | Potency [13] | Potency [14] | Potency [15]

CC(C)Cc1nccs1
inactive: Potency [1] | Potency [2] | Potency [3] | outcome [4] | Potency [5] | Potency [6] | Potency [7] | Potency [8] | Potency [9] | Potency [10] | Potency [11] | Potency [13] | Potency [14] | Potency [15]

O=CN1CCCCC1
inactive: Potency [1] | Potency [2] | Potency [3] | Potency [17] | Potency [5] | Potency [6] | Potency [7] | Potency [18] | Potency [19] | Potency [8] | Potency [9] | Potency [11] | Potency [12] | Potency [20] | Potency [13] | Potency [14] | Potency [15]

CCCCCCCCCCCCCc1ccccc1
inactive: Potency [1] | Potency [2] | Potency [3] | outcome [4] | Potency [17] | Potency [6] | Potency [7] | Potency [18] | Potency [19] | Potency [9] | Potency [10] | Potency [11] | Potency [12] | Potency [20] | Potency [13] | Potency [14] | Potency [15]

COc1ccccc1OCC(O)CN1CCN(CC(=O)Nc2c(C)cccc2C)CC1 (configuration not stated)
active: Potency [13] 11.9 µM
inactive: Potency [1] | Potency [2] | outcome [16] | outcome [4] | Potency [17] | Potency [5] | Potency [6] | Potency [7] | Potency [18] | Potency [19] | Potency [8] | Potency [9] | Potency [10] | Potency [11] | Potency [12] | Potency [14] | Potency [15]

C[C@H]1NCc2cc(-c3ccc4c(=O)c(C(=O)O)cn(C5CC5)c4c3OC(F)F)ccc21
inactive: activity change, negative = cytotoxicity [1] 4.74% [at 19 µM] | activity, positive = activation [2] -0.2% [at 19 µM] | activation [16] -1.09% [at 15.8 µM] | activation [4] -0.804% [at 11.8 µM] | activation [17] -4.26% [at 13.5 µM] | activation [5] 0.634% [at 13.6 µM] | activity change, negative = cytotoxicity [6] -4.1% [at 13.5 µM] | activity change, negative = cytotoxicity [7] 2.66% [at 13.5 µM] | activity change, negative = cytotoxicity [18] -9.15% [at 13.5 µM] | activation [19] -3.01% [at 13.5 µM] | activity, negative = inhibition [8] 1.4% [at 12.7 µM] | activation [9] -1.89% [at 15.9 µM] | activity, negative = inhibition [10] 19.5% [at 12.6 µM] | activation [11] -0.122% [at 15.8 µM] | activation [12] -1.76% [at 19 µM] | activity change, negative = inhibition [13] 10.3% [at 19 µM] | activation [14] -2.66% [at 19 µM]

CCN(CC)CCc1nc(-c2ccccc2)no1
inactive: Potency [1] | Potency [2] | Potency [3] | outcome [4] | Potency [5] | Potency [6] | Potency [7] | Potency [18] | Potency [19] | Potency [12] | Potency [13] | Potency [14] | Potency [15]

O=C(O)c1cc(O)c2c(c1)C(=O)c1cccc(O)c1C2=O
inactive: Potency [1] | Potency [2] | outcome [16] | outcome [4] | Potency [17] | Potency [5] | Potency [6] | Potency [7] | Potency [18] | Potency [19] | Potency [8] | Potency [9] | Potency [10] | Potency [11] | Potency [14] | Potency [15]

Cc1c(Cn2ccnc2)c2ccccc2n1CCC(=O)O
inactive: Potency [1] | Potency [2] | Potency [3] | Potency [17] | Potency [5] | Potency [18] | Potency [8] | Potency [9] | Potency [10] | Potency [11] | Potency [12] | Potency [20] | Potency [13] | Potency [14] | Potency [15]

Nc1ccc(S(=O)(=O)NCc2ccccc2)cc1
inactive: Potency [1] | Potency [2] | Potency [3] | outcome [4] | Potency [17] | Potency [6] | Potency [7] | Potency [18] | Potency [9] | Potency [10] | Potency [11] | Potency [12] | Potency [20] | Potency [13] | Potency [14]

CCCCCc1ccc(Cl)cc1
inactive: Potency [1] | Potency [2] | outcome [16] | outcome [4] | Potency [17] | Potency [5] | Potency [6] | Potency [7] | Potency [18] | Potency [19] | Potency [8] | Potency [9] | Potency [10] | Potency [11] | Potency [12] | Potency [20] | Potency [13] | Potency [14] | Potency [15]
